Source: PubChem BioAssay (several laboratories)
MsrA inh – inhibits bovine methionine sulfoxide reductase A; purified bovine MsrA, absorbance read-out; AID 651718; actives 0.75% (n = 360,000); inhibition, % at 15.5 µM; in the data active means inhibition above about 4.5%
rCAG binder-1 – binds r(CAG) RNA repeats | inhibition, % at 3 µM | AID 651821 | r(CAG) RNA repeat, TO-PRO-1 dye displacement fluorescence | actives 1.3% (n = 370,000);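 active means inhibition above the plate cutoff, the mean of all test compounds on that plate plus 3 SD, cut at about 35% in these data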;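 further: higher means more dye released from RNA so lower well fluorescence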
bovine MsrA act – bovine methionine sulfoxide reductase A activation | purified bovine MsrA, absorbance read-out | activation, % at 10.6 µM | actives 0.3% (n = 360,000); in the data active means activation above about 7.5%
NadD block – NadD (S. aureus) enzyme inhibition | purified NadD enzyme, colorimetric absorbance read-out | inhibition, % at 20 µM | actives 0.78% (n = 360,000) | AID 602399; in the data active means inhibition above about 26%
NadD conf – confirmation of Staphylococcus aureus NadD inhibitors. actives 13% (n = 2,000). purified S. aureus NadD, colorimetric enzyme assay. AID 624309. inhibition, % at 20 µM. shares compounds with NadD block; in the data active means inhibition mostly above about 42%, no sharp cut-off; inactive means mostly below about 42%
MsrA conf – bovine MsrA inhibition, confirmed; shares compounds with MsrA inh; purified bovine MsrA, absorbance read-out; inhibition, % at 15.5 µM; actives 41% (n = 2,300); in the data active means inhibition above about 4.5%;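 further: coupled to thioredoxin reductase with NADPH and selenocystamine and DMSO as substrate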
rCAG bind conf – r(CAG) RNA repeat binding, confirmation. shares compounds with rCAG binder-1. TO-PRO-1 dye displacement fluorescence. inhibition, % at 3 µM. actives 70% (n = 4,300). AID 652065;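 active means inhibition above a per-plate cutoff, the mean inhibition of sample wells plus 3 SD, cut at about 35% in these data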;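 further: loss of TO-PRO-1 fluorescence as compound displaces dye from 1x1 AA loop RNA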
dCAG dye counter – DNA CAG dye complex inhibition counter-screen. d(CAG) DNA oligo TO-PRO-1 dye displacement, fluorescence. inhibition, % at 3 µM. shares compounds with rCAG binder-1. actives 94% (n = 4,300). AID 652068;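 active means inhibition above its plate's cutoff, the mean test-well inhibition plus 3 SD, cut at about 4.8% in these data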;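 further: hits displace the dye from DNA and so lower well fluorescence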
dCAG dye DR – disrupts DNA CAG TO-PRO-1 complex in dose response | shares compounds with rCAG binder-1 | DNA CAG/GTC duplex TO-PRO-1 dye displacement fluorescence | IC50, µM | actives 20% (n = 250) | AID 686960; in the data active means IC50 below about 10 µM
dCAG TOPRO ctr – inhibits DNA CAG/GTC TO-PRO-1 complex, rCAG binder counter-screen; shares compounds with rCAG binder-1; d(CAG) DNA duplex TO-PRO-1 dye displacement, fluorescence; IC50, µM; actives 80% (n = 30)
rCAG binder-2 – molecules binding r(CAG) RNA repeats, late stage dose response | shares compounds with rCAG binder-1 | IC50, µM | actives 100% (n = 30) | r(CAG) RNA TO-PRO-1 dye displacement, fluorescence
Each line names hits and unclear results; the compound was inactive in the other large screens (follow-up assays come after a bar, where shown). Shown are actives, neighbours in structure and some others; about 2.7% of the full set was active somewhere. Unless noted, how the calls were made is not given here.

CCCCC(=O)N/N=C/c1ccc(-c2ccc([N+](=O)[O-])cc2)o1	none
Cc1nc(SCC(=O)NCc2ccco2)c2c3c(sc2n1)CCCC3	none
COc1cc(C)c(/C=C/C(C)=C/C=C/C(C)=C/C(=O)O)c(C)c1C	MsrA inh 4.7, rCAG binder-1 47 | MsrA conf inactive | rCAG bind conf 54 | dCAG dye counter 17
CC/C(=N\Nc1ccc([N+](=O)[O-])cc1[N+](=O)[O-])c1ccc(O)cc1	MsrA inh 6.7 | MsrA conf inactive
Cc1cc[n+](-c2[nH]c(=O)sc2/C=N/N=C(\[O-])c2ccncc2)cc1	MsrA inh 12.6 | MsrA conf inactive
Brc1ccc(C2Nc3cccc4cccc(c34)N2)cc1	none
CC(=O)Nc1ccc(C=NNC(=O)c2ccc(NS(=O)(=O)c3cccs3)cc2)cc1	MsrA inh 4.8 | MsrA conf 7.1
CC1(C)S/C(=N/N=C/c2cccs2)NC1=O	MsrA inh 4.7 | MsrA conf inactive
O=C(O)c1ccc(/C=N/NC(=O)c2cc3ccccc3cc2O)cc1	MsrA inh 5.0, rCAG binder-1 47 | MsrA conf inactive | rCAG bind conf inactive | dCAG dye counter 7.6
COc1ccccc1NS(=O)(=O)c1ccc(N/N=C/c2ccccc2OCC(=O)O)c([N+](=O)[O-])c1	MsrA inh 5.4, rCAG binder-1 92 | MsrA conf inactive | rCAG bind conf 90 | dCAG dye counter 67
CS/C(=C/[N+](=O)[O-])Nc1cccc2c1C(C)CC2(C)C (centres undefined)	MsrA inh 22.7 | MsrA conf 20.1
COc1ccccc1CN1CC(C(=O)NCc2cnn(C)c2)CCC1=O (centres undefined)	none
COc1ccc2nc(NC(=S)N(C)C)sc2c1	MsrA inh 6.3 | MsrA conf inactive
Cc1ccc(S(=O)(=O)N2C(c3ccc(Cl)c(Cl)c3)CC=C(C(=O)O)C2c2cccc(Cl)c2)cc1 (centres undefined)	none (no result: bovine MsrA act, NadD block)
O=C(O)COc1ccc(/C=N/NC(=O)/C(=C/C=C/c2ccccc2)NC(=O)c2ccccc2)cc1	MsrA inh 8.4, rCAG binder-1 53 | MsrA conf 7.9 | rCAG bind conf 43 | dCAG dye counter 17
C=CC[C@@H](CC(=O)N[C@H](CO)Cc1ccccc1)C(=O)N[C@H](COC(=O)[C@H](CC=C)CC(=O)OC(C)(C)C)Cc1c[nH]c2ccccc12	none
COC(=O)[C@]12C[C@H](CC(=O)NCc3cccs3)C(=O)N(Cc3ccco3)C1=C[C@H](C(C)(C)C)O[C@@H]2C	none (no result: MsrA inh, bovine MsrA act, NadD block)
O=C(O)CC/C(=N\Nc1ccccc1[N+](=O)[O-])c1cccs1	none (no result: MsrA inh, rCAG binder-1)
Cc1cc(C)c[n+](-c2[nH]c(=O)sc2/C=N/N=C(\N)[S-])c1	MsrA inh 5.4 | MsrA conf 5.5
Nc1[nH]c(C(=O)c2ccccc2)c(-c2ccc(Cl)cc2)c1C(=O)NCc1ccco1	none
COC(=O)CN(c1nc(C)c(Br)c(OC)n1)S(=O)(=O)c1ccccc1	MsrA inh 13.3 | MsrA conf 11.9
COc1ccc(S(=O)(=O)N2CCC(c3nc4ccccc4o3)CC2)c(OC)c1	none (no result: MsrA inh, bovine MsrA act, NadD block)
Fc1ccccc1C1CC(c2ccco2)=Nc2ccccc2S1 (centres undefined)	MsrA inh 4.9 | MsrA conf inactive
COc1cc(/C=C(/C#N)C(=O)NCc2ccccc2)cc(OC)c1OC	none
CC(C)c1ccc(/C=N/NC(=O)c2cccc(S(=O)(=O)N3CCOCC3)c2)cc1	none
CCOC(=O)C1=C(O)/C(=C/c2ccc(OCC(=O)O)c(OCC)c2)SC1=Nc1ccc(OC)cc1	MsrA inh 4.7, rCAG binder-1 56 | MsrA conf inactive | rCAG bind conf 64 | dCAG dye counter 22
O=C(CCN1C(=O)/C(=C\c2cccs2)SC1=S)Nc1ccc(C(=O)O)cc1	rCAG binder-1 54.8 | rCAG bind conf 39.7 | dCAG dye counter 11.0
Oc1ccc(/C=N\Nc2cc(N3CCOCC3)nc(N3CCOCC3)n2)c(O)c1	MsrA inh 5.3 | MsrA conf inactive
COc1ccc(S(=O)(=O)NC2(C(F)(F)F)NC(=O)N(CCc3ccccc3)C2=O)cc1 (centres undefined)	none
CCc1ccc([C@H]2C(C(=O)O)=C[C@@H](C(C)(C)C)N2S(=O)(=O)c2ccc(C)cc2)cc1	rCAG binder-1 52 | rCAG bind conf 49 | dCAG dye counter 18
COc1ccc(-c2nnn(CC(=O)Nc3ccc4c(c3)OCCO4)n2)cc1OC	none (no result: MsrA inh, rCAG binder-1)
COc1ccc(-c2csc(Nc3ccccc3)[n+]2Cc2ccccc2)cc1	none
COc1ccc(-c2cccc3c2C2CC3CCN2C(=O)OCc2ccccc2)cc1 (centres undefined)	MsrA inh 6.4 | MsrA conf inactive
COC(=O)CN(c1nc(C)cc(OC)n1)S(=O)(=O)c1ccccc1	none
O=C(O)CSc1c2c(nc3cc(C(=O)Nc4cccc(C(F)(F)F)c4)ccc13)CCC2	rCAG binder-1 71.7, NadD block 34.2 | NadD conf inactive | rCAG bind conf 57.3 | dCAG dye counter 20.6
O=C(O)CC/C(=N\Nc1ccc(S(=O)(=O)N2CCCC2)cc1[N+](=O)[O-])c1cccs1	MsrA inh 4.8, rCAG binder-1 71 | MsrA conf inactive | rCAG bind conf 60 | dCAG dye counter 22
COc1ccc(NC(=O)CSc2nnc(Cc3ccc(C)cc3)c(=O)n2N)cc1	none
Cc1c(O)nc(SC2CC(=O)N(c3cc(Cl)cc(Cl)c3)C2=O)[nH]c1=O (centres undefined)	none
COc1cc(OC)cc(N(C(=O)CNC(=O)c2cccs2)C(C(=O)NCC2CCCO2)c2ccc(OC)c(OC)c2)c1 (centres undefined)	none
O=C(N/N=C/c1sc(N2CCOCC2)nc1-c1ccccc1)c1ccc(O)cc1	MsrA inh 16.7 | MsrA conf 10.4
CN(C)S(=O)(=O)c1ccc(Cl)c(NC(=O)COC(=O)CNC(=O)c2ccco2)c1	none
Cc1ccccc1C(=O)NC1CCCCN(C)C1=O (centres undefined)	none (no result: bovine MsrA act, NadD block)
O=C(CSc1nnc(CNc2ccccc2)o1)N1CCc2ccccc21	none
CCOc1cc(S(=O)(=O)NC2CC2)c(OCC)cc1-n1cnnn1	MsrA inh 25.5 | MsrA conf 22.7
CCOC(=O)c1ccccc1NC(=O)c1ccc2c(SCC(=O)O)c3c(nc2c1)CCCC3	rCAG binder-1 45.5, NadD block 30.4 | NadD conf 61.6 | rCAG bind conf 73.6 | dCAG dye counter 30.1 | dCAG dye DR 7.14 | dCAG TOPRO ctr 5.47 | rCAG binder-2 2.98
Cc1ccc[n+](-c2[nH]c(=O)sc2/C=N/NC(=O)c2ccccc2[O-])c1	MsrA inh 4.9 | MsrA conf inactive
CCc1nc(Nc2cccc(O)c2)c2oc3ccccc3c2n1	none (no result: MsrA inh, rCAG binder-1)
Cn1cc(/C=C2\SC(=O)NC2=S)c2ccccc21	MsrA inh 22, rCAG binder-1 40 | MsrA conf 7.0 | rCAG bind conf inactive | dCAG dye counter 11
COCCNC(=O)C1CC2Cn3c(nc4ccccc43)C2N1C (centres undefined)	none
CCCN=C1N(C)C[C@@H]2[C@@H]3C(=O)N(C)C(=O)[C@@H]3[C@](CC)(C(=O)OC)N12	none
COc1cc(/C=N/NC(=O)C(=O)NCC2CCCO2)ccc1O (centres undefined)	MsrA inh 4.8 | MsrA conf inactive
